Source: PubChem BioAssay
Rows were chosen to be rich in hits. Some 4.1% of all compounds tested hit in one or more screens of this group.
hgDAF12 agonist: hgDAF-12 agonism, primary luciferase screen | actives 1.8% (n = 370,000) | HEK293 GAL4-hgDAF12 UAS-luciferase reporter, agonist luminescence; normalized to butyrate control | activation, % at 6.8 µM;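 active = activation above a cutoff set at the mean of all screened compounds plus 3 SD, cut at about 10% in these data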;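 note: 0% = DMSO wells and 100% = sodium butyrate wells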
DAX1 inh-1: blocks DAX1 repression of SF-1 activated StAR promoter | inhibition, % at 6.8 µM | actives 1.1% (n = 370,000) | HEK293T StAR-luciferase reporter, SF-1/DAX-1 repression relief;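 active = inhibition above the mean over all tested compounds plus 3 SD, cut at about 3.6% in these data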;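 note: 0% = DAX-1 cells with DMSO and 100% = cells lacking DAX-1 with DMSO; higher inhibition means more luminescence from relief of DAX-1 repression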
ssDAF12 agonist: activators of S. stercoralis DAF-12 nuclear receptor; activation, % at 6.8 µM; HEK293 ssDAF-12/GRIP1 lit1-tk-luc reporter, luminescence; % of 3 µM dafachronic acid response; actives 1% (n = 370,000);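 active = activation above the mean over all tested compounds plus 3 SD, cut at about 0.9% in these data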;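 note: 0% = DMSO-only wells and 100% = 3 µM delta7-dafachronic acid wells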
DAX1 inh-2: inhibitors of human orphan nuclear receptor DAX1 (NR0B1) | P51843 | HEK293 Gal4-DAX1 luciferase reporter, luminescence | inhibition, % at 6.75 µM | actives 0.99% (n = 340,000);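 active = inhibition above the mean over all tested compounds plus 3 SD, cut at about 4.2% in these data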;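 note: 0% = DAX1-transfected cells with DMSO and 100% = empty-vector control cells with DMSO; inhibition shows as a rise in luminescence from relieved DAX1 repression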
hcDAF-12 act: H. contortus DAF-12 activation, primary screen | activation, % at 6.8 µM | actives 1.4% (n = 370,000) | HEK293 hcDAF-12 lit1-tk-luc reporter, luminescence; 0% DMSO, 100% Δ7-dafachronic acid | AID 652067;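 active = activation above the mean of all tested compounds plus 3 SD, cut at about 5.5% in these data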;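 note: 100% = response to 3 µM Δ7-dafachronic acid high control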
hgDAF12 conf: confirmation of H. glycines DAF-12 agonists | shares compounds with hgDAF12 agonist | HEK293 GAL4-hgDAF12 luciferase reporter, agonist mode; percent of butyrate response | activation, % at 6.8 µM | actives 80% (n = 3,300);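 active = mean activation over triplicate wells above the hit cutoff derived from the earlier primary screen, cut at about 11% in these data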;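 note: 0% = DMSO low control and 100% = 2 mM sodium butyrate high control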
LXRb DAF12 ctr: counter-screen for DAF-12 agonists: agonists of human LXR-beta; 3,300 tested, under 10 active; HEK293 Gal4-LXR luciferase reporter, 24 h; shares compounds with hgDAF12 agonist; activation, % at 6.8 µM;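 active = mean activation of the triplicate above a set limit carried over from the primary screen, none filed active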
Target sequence (P55055 whole entry, looked up, the tested form may be a part): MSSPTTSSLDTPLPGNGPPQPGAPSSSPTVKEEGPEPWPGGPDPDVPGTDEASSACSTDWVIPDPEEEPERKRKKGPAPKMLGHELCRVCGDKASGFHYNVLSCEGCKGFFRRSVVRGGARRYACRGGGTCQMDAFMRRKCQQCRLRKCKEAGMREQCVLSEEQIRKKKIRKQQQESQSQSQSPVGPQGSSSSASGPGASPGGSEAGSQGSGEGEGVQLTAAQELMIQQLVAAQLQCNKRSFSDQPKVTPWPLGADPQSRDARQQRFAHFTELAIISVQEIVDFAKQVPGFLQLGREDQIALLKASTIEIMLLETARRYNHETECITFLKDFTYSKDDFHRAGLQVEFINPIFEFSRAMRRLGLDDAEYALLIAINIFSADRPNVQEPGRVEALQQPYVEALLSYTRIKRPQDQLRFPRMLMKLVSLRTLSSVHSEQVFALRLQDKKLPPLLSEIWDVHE
Active calls of the source: *; · = not tested or not shown.

SMILES | hgDAF12 agonist | DAX1 inh-1 | ssDAF12 agonist | DAX1 inh-2 | hcDAF-12 act | hgDAF12 conf | LXRb DAF12 ctr
CCOC(=O)C(Cc1c[nH]c2ccccc12)NC(=O)c1ccccc1Br (stereo not given) | 14* | 0 | -1 | 1 | 3 | 5 | 0
COc1ccc(CNS(=O)(=O)CC2NCc3cc(OC)ccc32)cc1 (stereo not given) | 6 | 2 | -1 | · | -1 | · | ·
CC(=O)N1CCc2cc(N=NC3=C(O)CCCC3=O)ccc21 | 15* | 2 | -1 | 4 | 4 | 16* | 0
O=C(NCCCN1CCOCC1)C1Cc2c(ccc3ccccc23)O1 (stereo not given) | -4 | 2 | -2 | -1 | -2 | · | ·
Cc1cccc(-n2ccnc2CN2CCN(C3CCCC3)C(CCO)C2)c1 (stereo not given) | -2 | 0 | -1 | 2 | -1 | · | ·
C/C(=N/NC(=O)c1ccoc1C)c1ccc(NC(=O)c2ccncc2)cc1 | 17* | 3.8* | 1.3* | 2 | 6.4* | 9 | 0
Nc1nccc(-c2cc(-c3ccc(Cl)cc3Cl)no2)n1 | 15* | 2 | 1.9* | 10* | 5.7* | 20* | 1
CCCCc1ccc2nc(NC(=O)c3cccs3)sc2c1 | 27* | · | 2.5* | · | 6.1* | 20* | 1
O=c1c2ccccc2nnn1CSc1ccccc1 | 16* | 3.6* | -1 | 1 | 3 | 14* | 1
O=C(O)c1cccc(N/N=C/C2=C(Cl)c3cc(Cl)ccc3SC2)c1 | 16* | 4 | 1.4* | 0 | 5 | 19* | 1
Cc1cccc(N/C=C/c2onc(C)c2[N+](=O)[O-])c1 | 8 | 2 | 1 | 2 | 4 | · | ·
CCCN(CCC)CC(O)Cn1cc(/C=C/C(=O)c2cccs2)c2ccccc21 (stereo not given) | 27* | 0 | -1 | -1 | 5 | 0 | 0
O=C(O)CCCC(=O)OCCCc1cc2ccccc2c(=O)o1 | -2 | 1 | 1 | · | 2 | · | ·
Oc1[nH]c2ccccc2c1N=Nc1nncc2ccccc12 | 16* | 3 | 0 | 3 | 3 | 12* | 1
CCC(=O)Nc1ccccc1C(=O)OCC(=O)c1ccccc1 | 16* | 3.7* | 1.3* | 4 | -2 | 17* | 1
COc1ccc(N2C(=O)CCC2=O)c(OC)c1 | 13* | 1 | -1 | 1 | 1 | 0 | 0
COc1ccc(OCc2ccc(/C=N\NC(=O)c3sccc3C)o2)cc1 | 14* | 1 | -1 | 1 | 2 | 4 | 0
c1ccc2c(c1)CN1C(=N2)COc2ccccc2C1c1nc2ccccc2[nH]1 (stereo not given) | 15* | 4.4* | 2.0* | · | 6.0* | 8 | 0
Cc1nnc(CN(C)C(=O)c2cc(COc3ccc(C)c(C)c3)on2)o1 | 3 | 0 | -1 | 2 | 1 | · | ·
O=C(Nc1ccc2oc(-c3ccccc3)nc2c1)c1ccco1 | 15* | 3 | 1.0* | 4 | 5 | 12* | 1
O=C(NCC1CCCO1)c1ccc(N2CCCCC2)c([N+](=O)[O-])c1 (stereo not given) | 6 | -2 | 0 | 0 | 1 | · | ·
COc1ccccc1C(=O)O/N=C(\N)c1ccccc1Cl | 17* | 2 | 0 | 3 | 4 | 11* | 0
Cc1cc(C)n(-c2cccc(CN(C)Cc3nc(-c4cnccn4)no3)c2)n1 | 3 | 0 | -2 | -1 | 2 | · | ·
Cc1cc(=O)n2[nH]cc(-c3ccccc3)c2n1 | -1 | 0 | -1 | 1 | -1 | · | ·
Cc1csc(NC(=O)Nc2cccc(Cl)c2)n1 | 17* | 2 | 0 | 1 | 4 | 14* | 1
SMILES | hgDAF12 agonist | DAX1 inh-1 | ssDAF12 agonist | DAX1 inh-2 | hcDAF-12 act | hgDAF12 conf | LXRb DAF12 ctr
CCOC(=O)C1(Cc2ccccc2C(F)(F)F)CCN(CC2CC2)CC1 | 5 | 0 | -1 | 0 | 2 | · | ·
CCN(/C=N/c1sc2c(c1C#N)CCCCC2)CC | 14* | 3 | -1 | 3 | 6.1* | 13* | 1
COc1ccc(C(=O)Nc2cccc(OC(=O)c3ccco3)c2)cc1 | 14* | 2 | 0 | -1 | 4 | 14* | 1
OC(c1ccc(F)c(F)c1)c1ncc(-c2cccc(F)c2)[nH]1 (stereo not given) | -1 | 0 | -1 | · | 0 | · | ·
COc1ccc(-c2cc(=Nc3c(C)n(C)n(-c4ccccc4)c3=O)c3ccccc3o2)cc1 | 19* | 3 | 1 | 5.3* | 6.0* | 12* | 0
COc1ccccc1N1CC(C(=O)Nc2nc(C)cs2)CC1=O (stereo not given) | 0 | 2 | 1 | 0 | 4 | · | ·
Cc1ccc(C2=N/C(=C\N3CCCCC3)C(=O)O2)cc1 | 14* | 2 | 0 | 3 | 6.4* | 9 | 1
COc1ccc(-c2cc(-c3nnc(SCC(=O)Nc4nccs4)n3N)[nH]n2)cc1 | 8 | 1 | -1 | · | 1 | · | ·
O=c1oc2ccc3ccccc3c2cc1-c1nnc(-c2ccccc2)o1 | 5 | 1 | -1 | 1 | 1 | · | ·
COc1ccc(S(=O)(=O)N(C)C[C@H]2Oc3c(NC(=O)NC(C)C)cccc3C(=O)N([C@H](C)CO)C[C@@H]2C)cc1 | -3 | -1 | -1 | 1 | 0 | · | ·
Cc1ccccc1/C=N\NC(=O)c1csnn1 | 14* | 2 | -1 | 1 | 3 | 3 | 0
Cc1cc(C(=O)NCc2cccs2)no1 | 2 | 0 | -2 | 1 | 0 | · | ·
O=C(Cn1cc2c(n1)CCCCC2)N1CCc2ccccc2C1 | 0 | 0 | -1 | 0 | -1 | · | ·
C/C(=N\NC(=O)c1nn(C)c(C)c1Br)c1cccc(NC(=O)c2ccc(F)cc2)c1 | 17* | 4.1* | 0 | 3 | 5 | 5 | 0
C[C@H](CO)N1C[C@H](C)[C@@H](CN(C)C(=O)Nc2cccc(F)c2)OCc2cn(nn2)CCCC1=O | 3 | -1 | -1 | · | 0 | · | ·
O=C(N/N=C/c1cccc(F)c1)c1ccc(Cl)cc1 | 18* | 3.7* | 0 | 3 | 2 | 12* | 0
CN(C)S(=O)(=O)c1ccc2nc(NC(=O)c3cccs3)sc2c1 | 15* | 3.8* | 1 | 4 | 5.6* | 19* | 1
CN(C)S(=O)(=O)c1cccc(C(=O)NCCNC(=O)c2cccc(S(=O)(=O)N(C)C)c2)c1 | -2 | 0 | -1 | -1 | -1 | · | ·
C/C(=N\Nc1nccnc1Cl)c1ccc(O)cc1 | 16* | 2 | 1 | 0 | 6.5* | 11* | 0
Cn1cc(C2(c3c[nH]c4ccccc34)CCN(C(=O)OC(C)(C)C)CC2)c2ccccc21 | 3 | -2 | 0 | · | 4 | · | ·
CN1CCN(S(=O)(=O)c2ccc(NC(=S)NC(=O)C3CCCCC3)cc2)CC1 | 3 | -1 | -1 | 0 | 0 | · | ·
Cc1nn(-c2ccccc2)c2sc(C(=O)NCCc3ccc(Cl)cc3)cc12 | 2 | -2 | -2 | · | 0 | · | ·
O=C(OCc1cn(Cc2cccc(Cl)c2)nn1)N1CCCC1 | 1 | -1 | -1 | · | -2 | · | ·
CCn1c(=N)n(CC(O)c2ccco2)c2ccccc21 (stereo not given) | -5 | 0 | -2 | 1 | -1 | · | ·
